# From PubChem
# Rows were chosen to be rich in hits. Some 19% of all compounds tested hit in one or more screens of this group.
# Shiga toxin inh – inhibitors of Shiga toxin in Vero cells. Vero cells, Shiga toxin protein synthesis inhibition reporter. inhibition, % at 38.7 µM. hit rate 9.2% among 290,000. AID 2315; in the data active = inhibition mostly above about 28%, no sharp cut-off; inactive = mostly below about 43%; also: 0% is about no effect
# Lassa entry inh – inhibitors of Lassa virus binding or cell entry; hit rate 1.2% among 300,000; AID 540256; Lassa virus pseudotype entry inhibition, cell reporter; Potency, µM (series often up to 37.9 µM), inactives show top-dose activity change, negative = inhibition, actives largely listed as inhibitors; calls by dose curve; tested in HEK293 cells; also: potency is read from the fitted curve at half-maximal effect; % is scaled to controls: 0 for no effect and ±100 for the full control effect; nearly all actives have a fitted effect of over 50% in size
# Pf growth 96h – inhibits malaria parasite growth, 96 h; AID 504834; hit rate 6.9% among 320,000; P. falciparum luciferase reporter growth, 96 h; Potency, µM (highest dose often 28.7 µM), for inactives: at the top dose activity change, negative = inhibition, hits mostly inhibitors; also: potency is read from the fitted curve at half-maximal effect; % is scaled to controls: 0 for no effect and ±100 for the full control effect
#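 Luminescence readout: decreased luciferase signal marks inhibited growth of reporter-expressing P. falciparum in infected red cells (2% hematocrit, 0.05% parasitemia final), exposed to compound two generations (96 h, 37 C, 5% CO2).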
# Pf growth 48h – P. falciparum growth inhibition at 48 hours (one generation). hit rate 5.9% among 310,000. Potency, µM (highest dose often 28.7 µM), inactives show top-dose activity change, negative = inhibition, actives largely listed as inhibitors. AID 504832. P. falciparum luciferase growth in erythrocytes, 48 h; also: potency is read from the fitted curve at half-maximal effect; % is scaled to controls: 0 for no effect and ±100 for the full control effect
#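 Luciferase-expressing parasites in RBCs, 2% Hct / 0.1% parasitemia final; RPMI 1640 + 0.5% Albumax; 37 C, 5% CO2, one generation; luminescence read-out, lower signal = inhibition.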
# Cycloheximide cs – counter-screen hit for Shiga toxin inhibitors, cycloheximide; hit rate 12% among 300,000; cell reporter, cycloheximide protein synthesis inhibition counterscreen; max response, %; AID 2314; in the data active = max response mostly above about 13%, no sharp cut-off; inactive = mostly below about 14%; also: read at 38.3 µM for the half of the compounds with a filed dose; 0% is about no effect
# MARV entry inh – Marburg virus entry inhibition | Marburg virus pseudotyped entry inhibition, cell reporter | hit rate 1.8% among 300,000 | Potency, µM (top dose mostly 37.8 µM), for the others: top-dose activity change, negative = inhibition, actives largely listed as inhibitors; calls by dose curve; tested in HEK293 cells; also: potency is read from the fitted curve at half-maximal effect; % is scaled to controls: 0 for no effect and ±100 for the full control effect
# * hit, by the source's call; u = inconclusive; x = no result given; ! = a repeat was not active; [ ] = remark or other dose. Unless noted, calls follow the shape of the dose curve; as a rule, active = well fitted inhibition curve with a large enough effect; inconclusive = small, poorly fitted or top-dose-only effect, or another doubt; inactive = no such curve, though single readings can be large or run the other way.
SMILES,Shiga toxin inh,Lassa entry inh,Pf growth 96h,Pf growth 48h,Cycloheximide cs,MARV entry inh
CCCn1c(N)c(N(CCOC)C(=O)CSCC(=O)Nc2ccc(C)cc2)c(=O)[nH]c1=O,x,x,-5.5%,2.5%,x,x
COc1ccccc1NC(=S)N(Cc1ccccc1)Cc1cccs1,-2.8,-1.5%,13.1µM*,19.7%,13.0,1.41µM*
COc1cc(OC)c(-c2c3cc(O)c(=O)cc-3oc3cc(O)c(O)cc23)cc1OC,-13.0,-26.8%,3.7µM*,2.33µM*,-4.1,4.61µM*!
CCOc1ccccc1N1CCN(CC(O)COc2ccc3c(C)cc(=O)oc3c2)CC1 (stereo not given),-14.9,1.9%,-2.2%,8.28µM*,-0.7,-28.5%
COC(C(=O)C(O)C(C)O)C1Cc2cc3cc(OC4CC(OC5CC(O)C(O)C(C)O5)C(O)C(C)O4)c(C)c(O)c3c(O)c2C(=O)C1OC1CC(OC2CC(OC3CC(O)C(OC)C(C)O3)C(O)C(C)O2)C(O)C(C)O1 (stereo not given),x,-0.2%,x,x,x,-26.5%
CN(C)S(=O)(=O)c1cccc(COC(=O)CN2C(=O)NC3(CCCC3)C2=O)c1,16.1,x,32.2%,12.5%,-1.1,x
COc1ccc(Br)cc1S(=O)(=O)NCc1ccccn1,-13.9,x,u,-2.4%,-1.5,x
COc1ccc(OCC(=O)NNC(=O)Cc2coc3cc(OC)ccc23)cc1,15.2,0.5%,u,-17.4%,10.6,u
O=C(CSc1nnc(CNC(=O)c2ccccc2)o1)Nc1ccc2c(c1)OCCO2,10.1,3.7%,4.0%,u,9.6,0.4%
CC(=O)Nc1cccc(-c2nc3ccc(NC(C)=O)cc3[nH]2)c1,-13.6,-9.1%,u,-6.1%,-2.3,u
Cn1cccc1Cc1nnc(SCC(=O)N2CCN(c3ccccc3)CC2)n1-c1ccc(F)cc1,-1.2,-2.1%,1.47µM*,u,-1.8,-0.1%
CCOC(=O)c1csc(NC(=O)c2ccc(OC)c(OC)c2)n1,-4.5,-9.4%,x,67.1%,-3.3,u
Cc1ccc2onc(CNC(=O)N3CCN(c4cccc(C(F)(F)F)c4)CC3)c2c1,x,3.9%[46.1 µM],x,x,x,x
Cc1cccc(N(CC(=O)N/N=C/c2ccccc2C(=O)O)S(C)(=O)=O)c1C,27.8,x,30.2%,2.4%,10.3,x
Cc1nccc(-c2sc(-c3cccs3)nc2C)n1,57.9*,x,60.5%,64.4%,35.9*,x
N#Cc1cc2c([nH]c1=S)CCCC2,50.5*,5.1%,4.1%,3.2%,32.8*,5.4%
C#Cc1ccc([C@H]2C=C(C(=O)N3CCN(Cc4ccc5c(c4)OCO5)CC3)O[C@@H](OCc3ccc(CO)cc3)C2)cc1,-14.2,x,3.29µM*,u,-3.3,x
CCOc1ccccc1NC(=O)CC(O)(C(F)(F)F)C(F)(F)F,-5.1,-16.2%,40.4%,-4.3%,-2.3,0.2%
CCN(Cc1ccc(O)cc1)CC1CCCN(CCc2cccc(F)c2)C1 (stereo not given),x,x,11.7µM*,2.33µM*,-2.7,x
O=[N+]([O-])c1ccc(S(=O)(=O)N/N=C/c2cccs2)cc1,27.2*,4.0%,6.4%,4.9%,19.8*,15.9%
O=C(Nc1nc2cc(Cl)ccc2s1)C1CCCN(S(=O)(=O)c2cccc3cccnc23)C1 (stereo not given),23.3,x,11.7µM*,x,-2.7,-0.7%
CCCCN=C1NN=C(c2ccc3c(c2)OCCO3)CS1,34.9,7.94µM*,-53.2%,35.3%,19.4,u
Cc1occc1C(=O)NNC(=O)Nc1ccc(F)cc1F,13.7,6.0%,u,3.3%,5.5,9.7%
O=S(=O)(c1cccs1)N1CCN(c2ccc(O)cc2)CC1,0.8,u,u,u,15.3*,u
O=C(OCCOc1ccccc1)c1cccc(S(=O)(=O)N2CCOCC2)c1,x,1.2%,u,u,x,6.0%
CC(=O)Nc1nonc1-c1nc2ccccc2n1Cc1ccccc1,12.9,-13.0%,x,11.7µM*,-1.9,-27.9%
CCOC(=O)c1cc(-c2ccc(C)o2)nn1CCC#N,13.1,10.5%,11.7µM*,u,1.9,-2.1%
CCOc1ccc(CN2CCN(CC(O)Cn3c4ccccc4c4ccccc43)CC2)cc1 (stereo not given),-14.5,u,u,2.08µM*,-6.4,u
COc1ccc2c(c1)sc1nc(=O)ccn12,x,17.7%,u,42.2%,-2.2,12.1%
CN(C)S(=O)(=O)c1cccc(NC(=O)c2cccc(S(=O)(=O)N3CCCCC3)c2)c1,x,0.0%,u,u,x,u
